# Measured values from the supplement of paper PMC12669797.
# Values joined by “and” are separate entries in the source; they are usually repeats but may differ in a detail not shown here. Equal values may be shown once. Where a name gives a salt, the structure may show the parent alone. ± gives the standard deviation of the averaged measurements.
# What was measured:
# ES2 = assay: cell viability relative to DMSO control (MTS) (fraction of DMSO control); higher = more viable cells / less growth inhibition; conditions: 10 µM; 48 h
# Outline: (§1)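 A 367-compound […] library was tested at a final concentration of 10 µM on TOV-21G and ES2 clear cell carcinoma cells (5000 cells per well, 96-well plates, pre-grown 24 h), with control wells receiving vehicle only. Following 48 h of exposure, CellTiter 96 AQueous One Solution was used as the manufacturer directs. This MTS assay gives cell viability as a fraction of the vehicle control.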
# TOV-21G = assay: as above; conditions: 10 µM; 48 h
# Outline: as §1
SMILES,cell viability (ES2),cell viability (TOV-21G)
NC(=O)NO [Hydroxyurea],1.21,0.811
C/C=C/C=C\C=C/C(O)C(C)C(CCC(C)C1OC(=O)C=CC1C)OP(=O)(O)O (centres undefined) [Cytostatin],0.34,0.344
Cn1nnc2c(C(N)=O)ncn2c1=O [temozolomide],1.2,1.12
CC1(C)CCC(C)(C)c2cc(NC(=O)c3ccc(C(=O)O)cc3)ccc21 [tamibarotene],1.16,1.49
CS(=O)(=O)Nc1ccc([N+](=O)[O-])cc1OC1CCCCC1,0.933,1.02
OC[C@H]1NC[C@H](O)[C@@H](O)[C@@H]1O [Deoxynojirimycin],1.02,1.19
CNC(=O)c1ccc(N2C(=S)N(c3ccc(C#N)c(C(F)(F)F)c3)C(=O)C2(C)C)cc1F,1.14,1.18
CC(C)c1ccc2c(c1)c(SC(C)(C)C)c(CC(C)(C)C(=O)O)n2Cc1ccc(Cl)cc1,1.06,0.959
CCCCC(=O)Oc1ccccc1C(=O)O [Valeryl salicylate],0.917,1.01
CN(C)S(=O)(=O)c1ccc2c(c1)/C(=C/c1cc3c([nH]1)CCCC3)C(=O)N2,1.03,0.891
Nc1[nH]nc2nnc(-c3c(-c4ccccc4)nn4ccccc34)cc12 [ERK inhibitor II],0.847,0.734
N#C/C(=C\c1ccc(O)c(O)c1)C(=O)NCc1ccccc1,0.891 ± 0.39,1 ± 0.013
Cc1ncc2ccccc2c1C#N [4-cyano-3-methylisoquinoline],1.01,1
Cc1ccc(NC(=O)c2ccc(CN3CCN(C)CC3)cc2)cc1Nc1nccc(-c2cccnc2)n1 [imatinib mesylate],0.956,1.09
CC(C)C(=O)Nc1ccc([N+](=O)[O-])c(C(F)(F)F)c1 [Flutamide],0.917,1.09
Oc1nc(-c2ccc(C(F)(F)F)cc2)nc2c1CSCC2,0.961,1.1
Nc1ncn([C@@H]2O[C@H](CO)[C@@H](O)[C@H]2O)c(=O)n1 [Azacytidine],0.664,0.779
NC(=O)c1ccc(-c2nc(-c3ccccn3)c(-c3ccc4c(c3)OCO4)[nH]2)cc1,1.08 and 1.11,0.993 and 1.03
Cc1cc(Nc2cc(N3CCN(C)CC3)nc(/C=C/c3ccccc3)n2)n[nH]1,0.534,0.289
CCOC(=O)C1=C(C)NC(=S)NC1c1cccc(O)c1 (centres undefined) [Monastrol],0.884,0.853
COc1cc2ncnc(Nc3ccc(F)c(Cl)c3)c2cc1OCCCN1CCOCC1 [gefitinib],0.825,0.889

SMILES,cell viability (ES2),cell viability (TOV-21G)
N#CC[C@H](C1CCCC1)n1cc(-c2ncnc3[nH]ccc23)cn1 [Ruxolitinib],0.979,0.776
COc1ccc([C@@H]2Sc3ccccc3N(CCN(C)C)C(=O)[C@@H]2OC(C)=O)cc1 [Diltiazem],0.858,1.04
CO[C@H]1C[C@@H]2CC[C@@H](C)[C@@](O)(O2)C(=O)C(=O)N2CCCC[C@H]2C(=O)O[C@H]([C@H](C)C[C@@H]2CC[C@@H](OCCO)[C@H](OC)C2)CC(=O)[C@H](C)/C=C(\C)[C@@H](O)[C@@H](OC)C(=O)[C@H](C)C[C@H](C)/C=C/C=C/C=C/1C [everolimus],1.02,0.831
CC(=O)O[C@H]1C(=O)[C@@]2(C)[C@H]([C@H](OC(=O)c3ccccc3)[C@]3(O)C[C@H](OC(=O)[C@H](O)[C@@H](NC(=O)c4ccccc4)c4ccccc4)C(C)=C1C3(C)C)[C@]1(OC(C)=O)CO[C@@H]1C[C@@H]2O [Paclitaxel],0.467,1.25
CN(C)c1ccccc1CN1CCCN(Cc2ccccc2N(C)C)C1c1ccncc1,0.853,0.229
O=S(=O)(c1cccc2cnccc12)N1CCCNCC1,0.979,1.04
Oc1c2ccccc2c2c3c(cccc13)N=N2,0.721 ± 0.32,0.65 ± 0.023
CCn1cc(C(=O)O)c(=O)c2ccc(C)nc21 [Nalidixic acid],0.981,1.12
C[C@@H]1C[C@H]2[C@@H]3CCC4=CC(=O)C=C[C@]4(C)[C@@]3(F)[C@@H](O)C[C@]2(C)[C@@]1(O)C(=O)CO [Dexamethasone],1.01,1.29
COc1nccc(-c2c(-c3ccc(F)cc3)ncn2C2CCC(O)CC2)n1 (centres undefined),1.14,1.06
O=Cc1ccc(N2CCOCC2)cc1O,1.07,0.993
O=C1Cc2c([nH]c3ccc(Br)cc23)-c2ccccc2N1 [Kenpaullone],0.701 ± 0.11,0.468 ± 0.048
Cc1nc(Nc2ncc(C(=O)Nc3c(C)cccc3Cl)s2)cc(N2CCN(CCO)CC2)n1 [dasatinib],0.608,0.815
COc1cc(/C=C(\C#N)C(N)=O)cc(CSc2nc3ccccc3s2)c1O,0.978 ± 0.072,1.067 ± 0.0093
N#CC(=C(/N)Sc1ccccc1N)/C(C#N)=C(/N)Sc1ccccc1N,0.685 and 0.748,0.824 and 1.02
Nc1cccc2c1CN(C1CCC(=O)NC1=O)C2=O (centres undefined) [lenalidomide],0.928,0.954
Cc1ccc2nc(NCCN)c3ncc(C)n3c2c1,0.489,0.375
Cc1cccc(-c2nn(C(=S)Nc3ccccc3)cc2-c2ccnc3ccccc23)n1,0.872,1.01
O=C(O)c1cc(NCc2cc(O)ccc2O)ccc1O [Lavendustin C],1.36,1.17
"COc1cccc2c1C(=O)c1c(O)c3c(c(O)c1C2=O)C[C@@](O)(C(=O)CO)C[C@@H]3O[C@H]1C[C@H](N)[C@H](O)[C@H](C)O1 [Doxorubicin, HCl]",0.312,0.403
CNCCCN1c2ccccc2CCc2ccccc21 [desipramine hydrochloride],0.954,0.745

SMILES,cell viability (ES2),cell viability (TOV-21G)
NCC(=O)Nc1ccc(-n2nc(C(F)(F)F)cc2-c2ccc3c(ccc4ccccc43)c2)cc1,1.04,1.21
C[C@@H]1C[C@H]2O[C@@H]2/C=C\C=C\C(=O)Cc2c(Cl)c(O)cc(O)c2C(=O)O1 [radicicol],0.409,0.342
CNC(=N)NCCC[C@H](N)C(=O)O,0.909,0.974
CN(C)CC(=O)Nc1ccc2[nH]c(=O)c3ccccc3c2c1,0.788,0.882
CC(Cc1ccc(O)c(O)c1)C(C)Cc1ccc(O)c(O)c1 (centres undefined) [Nordihydroguaiaretic acid (NDGA)],1,0.865
CC[C@H](C)C(=O)O[C@H]1C[C@@H](C)C=C2C=C[C@H](C)[C@H](CC[C@@H]3C[C@@H](O)CC(=O)O3)[C@H]21 [Lovastatin],0.595,0.792
CCCCCCCC(=O)OCCOC(=O)CCCCCCC [Dioctanoylglycol],1.3,0.996
CO[C@@H]1[C@H](OC(=O)/C=C/C=C/C=C/C=C/C(=O)O)CC[C@]2(CO2)[C@H]1[C@@]1(C)O[C@@H]1CC=C(C)C [Fumagillin],0.91,0.991
CN(C)CCCN1c2ccccc2Sc2ccc(Cl)cc21 [chlorpromazine hydrochloride],0.947,0.868
Nc1ncnc2nc(-c3ccc(N4CCOCC4)nc3)cc(-c3cccc(Br)c3)c12,0.795,0.484
"N#CCCc1ccc2c(c1)-c1[nH]c3ccc([N+](=O)[O-])cc3c1CC(=O)N2 [Alsterpaullone, 2-cyanoethyl]",0.893,0.778
CCC(=C/[C@H](C)C/C=C/C(C)=C/[C@@H](C)C(=O)[C@@H](C)[C@H](O)[C@@H](C)C/C(C)=C/C(=O)O)/C=C/[C@@H]1OC(=O)C=C[C@@H]1C [Leptomycin B*],0.406,0.39
O=C1CCC(N2C(=O)c3ccccc3C2=O)C(=O)N1 (centres undefined) [thalidomide],0.958,0.989
CN(C)CCCCC(=O)Nc1ccc(NC(=S)NC(=O)c2ccc(C(C)(C)C)cc2)cc1 [Tenovin-6],0.406,0.274
"CC/C(=C(\c1ccccc1)c1ccc(OCCN(C)C)cc1)c1ccccc1 [Tamoxifen, citrate]",1.34,0.868
CSc1ccc(/C=C2/C(C)=C(CC(=O)O)c3cc(F)ccc32)cc1 [Sulindac sulfide],1.38,1.3
"COc1cccc2c1C(=O)c1c(O)c3c(c(O)c1C2=O)C[C@@](O)(C(C)=O)C[C@@H]3O[C@H]1C[C@H](N)[C@H](O)[C@H](C)O1 [Daunorubicin, HCl]",0.435,0.527
NC(=O)Nc1sc(-c2ccccc2)cc1C(N)=O [IKK-2 inhibitor VI],0.555,0.476
C[C@@H]1C[C@H]2O[C@@H]2/C=C\C=C\C(=O)Cc2c(Cl)c(O)cc(O)c2C(=O)O1 [Radicicol],0.533,0.37
CC(C)C[C@H](NC(=O)[C@@H](O)[C@H](N)Cc1ccccc1)C(=O)O [Bestatin],0.885,1.13
